# Reference: ChEMBL document CHEMBL3988442, “University of Dundee, Small-Polar-MMV Screening Library” (2021)
# Out of some 48,000 compounds screened, about 13,000 (27%) showed an effect of 50% or more. The list shows a part of the results.
# Test system: Wolbachia pipientis
# Assay: Anti-Wolbachia Cell-Based Screen
# Type: functional
# Set-up: scale not given: in the data most compounds retested in dose-response had high values
# Conditions: 5 µM
row,Compound,Percent Effect [%]
1,c1coc(CN2CC[C@@H]3O[C@@H](COCc4ccncc4)CC[C@@H]32)c1,67.65
2,O=C1CO[C@@H]2CN(C3CCOCC3)C[C@H]2N1Cc1ccncc1,117.1
3,CCCN1CC2(CCN(c3ncc(F)cn3)CC2)CC1C(=O)O (stereo not given),2.005
4,COCCN1CCC2(COCc3c(C)nc(N(C)C)nc32)C1 (stereo not given),5.948
5,CC(C)c1cc(C(=O)N2CCN(C)[C@@H]3CS(=O)(=O)C[C@@H]32)no1,-18.46
6,O=C1Nc2ccccc2CC12CCCN2Cc1cccnc1 (stereo not given),106.6
7,CCS(=O)(=O)N1CCN(CC2CC2)c2ncccc2C1,115
8,OC[C@@H]1[C@@H](c2ccccc2)CN2CCN(c3ccccn3)C[C@H]12,121.4
9,Cc1nc(C2CCCN(C(C)C)C2)sc1Br (stereo not given),117
10,CN1C(=O)CCC12CCCN(Cc1nccs1)C2.O=C(O)C(F)(F)F (stereo not given),0.9809
11,COCCN1CCN(c2cccc(C)n2)Cc2ccc(C)nc21.O=C(O)C(F)(F)F.O=C(O)C(F)(F)F,115.7
12,Cc1cccc(CN2C[C@@H]3CCCO[C@@H]3[C@H](NS(C)(=O)=O)C2)n1,6.966
13,Cc1ccc(CN2CC[C@H]3[C@H]2CC(=O)N3c2cccnc2)o1.O=C(O)C(F)(F)F.O=C(O)C(F)(F)F,1.465
14,COc1nc(N2CCNCC2)ncc1Br,-8.9
15,Cc1ccc2c(n1)N(CC1CC1)CCN(S(=O)(=O)C1CC1)C2.O=C(O)C(F)(F)F,2.676
16,c1cncc(CN2CCC3(CCCN(c4nncs4)C3)C2)c1 (stereo not given),3.767
17,Cc1noc(C)c1CN1CC[C@@H]2O[C@@H](COCC3CC3)CC[C@@H]21.O=C(O)C(F)(F)F,-0.7071
18,CSc1ncc(CN2C[C@H]3CC[C@@H]2CN(C2CCOCC2)C3)cn1,-8.939
19,O=C(O)C(F)(F)F.O=C(O)C(F)(F)F.O=C(O)C(F)(F)F.c1cncc(CN2CCO[C@@H]3CN(Cc4ccoc4)CC[C@@H]3C2)c1,-22.75
20,CCN1CCN(C)C2(CCN(Cc3cccc(C)n3)CC2)C1=O.O=C(O)C(F)(F)F.O=C(O)C(F)(F)F,-10.53
21,Cn1ccc(CN2CCCC23CCNCC3)n1,-9.611
22,CC[C@H](N)Cn1nc(-c2cccs2)oc1=O.Cl,-4.464
23,C[C@@H]1CN(C2CCOC2)C[C@]12CCN(Cc1cccnc1)C2=O.O=C(O)C(F)(F)F.O=C(O)C(F)(F)F (stereo not given in full),-21.11
24,COc1ncccc1CN1C[C@@H]2CN(c3ncccn3)C[C@@H]2C1,110.4
25,Cc1ccccc1CC(=O)N1C[C@@H](O)[C@H](N2CCN(C)CC2)C1,176.4
26,Cc1ncsc1CN1CC[C@H]2C[C@H](c3ccncn3)O[C@@H]2C1,-3.058
27,CNC(=O)c1cn(C(C)(C)C)c2ncccc12,127

row,Compound,Percent Effect [%]
1,CCn1cc(CN2CCCN(C(=O)Cc3ccc(C)nc3)CC2)cn1,6.063
2,O=C(O)C(F)(F)F.O=C(O)C(F)(F)F.c1cnc(N2CCC3(COCCN(CC4CC4)C3)C2)nc1 (stereo not given),-6.749
3,CC(C)N1CCC2(CC1)C(=O)N(c1cccnc1)c1ccc(F)cc12.Cl,-1.595
4,Cc1ccc(C(=O)N2C[C@H]3CNC[C@H]3C2)cn1,11.13
5,Cc1noc(C)c1CN1CCCC2(CCN(C(=O)C3CC3)C2)C1 (stereo not given),106.9
6,CC(C)Oc1ccc(C(O)CNCc2ccccc2C(F)(F)F)cc1 (stereo not given),-32.82
7,COCCN1CCN(S(C)(=O)=O)Cc2ccc(C)nc21.O=C(O)C(F)(F)F,1.772
8,O=C(Cc1ccc(O)c(Cl)c1)N1CCN(CC2CC2)[C@@H]2CS(=O)(=O)C[C@@H]21,2.879
9,Cc1cc(CN2C[C@@H]3CCCO[C@@H]3[C@H](Nc3ccccn3)C2)no1.O=C(O)C(F)(F)F.O=C(O)C(F)(F)F,7.146
10,CC(C(=O)N1CCCC1)N1CCCN(C(=O)Oc2ccccc2)CC1 (stereo not given),21.65
11,Cc1nc(CN2C[C@@H]3CN(C(=O)c4ccncc4)C[C@@H]3C2)cs1,103.2
12,O=C(NCc1cccnc1)[C@H]1CN2CCC1C[C@@H]2Cn1cc(CO)nn1 (stereo not given in full),4.498
13,O=C(Cc1ccsc1)N1C[C@@H]2OCCN(CC3CC3)[C@@H]2C1.O=C(O)C(F)(F)F,-8.837
14,Cc1ccnc(NCCNC(=O)C2CC3(CCNCC3)CN2C)c1 (stereo not given),2.033
15,Cc1cc(CN2CC[C@H]3[C@H]2CCN3C)oc1C.O=C(O)C(F)(F)F.O=C(O)C(F)(F)F,2.968
16,CN(CCc1ccccc1)Cc1c(C2CC2)[nH]c2ncccc12,128
17,Cl.O=C(NCC(F)(F)F)C1=NOC2(CCCNC2)C1 (stereo not given),8.664
18,CCO[C@@H]1CC[C@H]2[C@H]1OCCN2Cc1ccoc1.O=C(O)C(F)(F)F,96.95
19,Cn1cc(CN2CCN3C[C@H](Oc4cccnc4)C[C@H]3C2)cn1,-3.726
20,c1cncc(NCCNC2CCCNC2)c1 (stereo not given),1.696
21,O=C(O)C(F)(F)F.OCCN1CCOC2(CCCN(c3ncc(F)cn3)C2)C1 (stereo not given),13
22,COc1ccc(CCN)cc1-c1ccc(C(N)=O)cc1,-8.06
23,CNc1cc(C2CCCNC2)nc(C)n1.Cl.Cl (stereo not given),69.51
24,O=C(O)C(F)(F)F.c1cnc(N2C[C@H]3CCN(Cc4ccncc4)C[C@H]3C2)nc1,87.9
25,Cc1cc(N2CCCC2c2cccnc2)nc(C)n1 (stereo not given),-8.687
26,Cc1ccc([C@]2(O)CC[C@H]3CN(Cc4ccncc4)C[C@H]32)nc1,139.7
27,COCCn1cc(C(=O)NCCS(N)(=O)=O)c2ccccc21,11.42

row,Compound,Percent Effect [%]
1,Cn1cc(N2C(=O)CC[C@@H]3[C@H]2CCN3Cc2ccncc2)cn1.O=C(O)C(F)(F)F.O=C(O)C(F)(F)F,-8.311
2,CN(C)C(=O)CN1C[C@@H]2CC[C@H](C1)N(Cc1c(Cl)cncc1Cl)C2,-12.98
3,Cl.O=C1NC2(CCNCC2)CC1c1ccccc1 (stereo not given),-38.6
4,Cc1cc(N(C)C)nc(N2CCCC2c2cccnc2)n1 (stereo not given),6.252
5,OCCN1CCOC2(CCCN(c3ncccn3)C2)C1 (stereo not given),10.98
6,CN(C)c1nccc(N2CCO[C@H]3CN(Cc4ccco4)C[C@H]32)n1,68.55
7,COCCN1C(=O)C2(CCN(CC3CC3)CC2)c2ccccc21.O=C(O)C(F)(F)F,100.2
8,CC(C)(CNc1ccc(C#N)c(C(F)(F)F)c1)C(N)=O,-0.8311
9,CCCn1cc(C(=O)NCCCC(N)=O)c2ccccc21,15.02
10,COc1ccc(-c2ccccc2CCN)c(OC)c1,16.22
11,Cc1cc(CN2C[C@@H]3COC[C@]3(CNC(=O)N(C)C)C2)no1.O=C(O)C(F)(F)F,-12.05
12,Cn1ccnc1CN1CCN2C[C@H](OCc3cccnc3)C[C@H]2C1.O=C(O)C(F)(F)F.O=C(O)C(F)(F)F.O=C(O)C(F)(F)F,-4.128
13,COCCCN1CCCC12CCN(c1ncccn1)CC2.O=C(O)C(F)(F)F,8.313
14,Cc1ccnc(CC(C)N(C)Cc2ccc3c(c2)OCCO3)c1 (stereo not given),2.178
15,COc1ccc(CC(C)Nc2cccc(F)c2)cc1 (stereo not given),103.5
16,CCCN1CCN(C(=O)c2cncnc2C)[C@H]2CS(=O)(=O)C[C@H]21,18.46
17,CCCSCC(=O)N1C[C@H]2CC[C@@H]1CN(Cc1cccnc1)C2,-15.35
18,CC(NC(=O)CN1CCCC1=O)c1ccc(Cl)s1 (stereo not given),-9.497
19,Cc1cnc(N2CCN3C[C@H](OCc4ccccn4)C[C@H]3C2)nc1.O=C(O)C(F)(F)F.O=C(O)C(F)(F)F,0.855
20,Fc1cnc(N2CCC3(CC2)CN(Cc2cccs2)CCO3)nc1.O=C(O)C(F)(F)F.O=C(O)C(F)(F)F,98.63
21,CCOC(=O)CN1C[C@@H]2OCCN(c3ncc(F)cn3)[C@@H]2C1,86.46
22,Fc1cnc(N2CCCC3(CN(Cc4cccs4)CCO3)C2)nc1.O=C(O)C(F)(F)F (stereo not given),111.6
23,Cc1cc(CN2C[C@@H]3COC[C@]3(COCc3csc(C)n3)C2)no1.O=C(O)C(F)(F)F,-7.222
24,Cc1[nH]c2c(F)cccc2c1CC(=O)N1CCN(C2CCSCC2)CC1,-2.752
25,CN(C)C(=O)CN1CCOCC2(C1)CN(c1ncccn1)CCO2.O=C(O)C(F)(F)F (stereo not given),101.1
26,Cc1nc(C2CCN(C(C)C)CC2)sc1Br,83.07
